High-throughput results deposited in PubChem by National Center for Advancing Translational Sciences (NCATS).
NS1 inh: qHTS Assay for Inhibitors of Influenza NS1 Protein Function; Potency, µM (series often up to 46.1 µM); hit rate 0.4% among 270,000; AID 2326, 2010; calls by dose curve; also: actives are rising curves; nearly all actives have a fitted effect of over 50% in size
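Growth recovery, yeast-based: influenza A NS1 expressed in S. cerevisiae causes slow growth, and suppressors are detected by OD600. The parent strain without NS1 is used as positive control.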
Vaccinia Venus: qHTS for Stage-Specific Inhibitors of Vaccinia Orthopoxvirus: Venus Reporter Primary qHTS; Potency, µM (highest dose often 36.5 µM), actives largely listed as inhibitors; Vaccinia virus Venus reporter expression, fluorescence; hit rate 0.46% among 330,000; calls by dose curve; tested in A549 cells; also: nearly all actives have a fitted effect of over 30% in size
VACV mCherry inh: qHTS for Stage-Specific Inhibitors of Vaccinia Orthopoxvirus: mCherry Reporter Primary qHTS; AID 720579, 2013; Potency, µM (doses to about 36.5 µM), hits mostly inhibitors; hit rate 0.63% among 310,000; Vaccinia virus mCherry reporter infection, fluorescence; calls by dose curve; tested in A549 cells; also: nearly all actives have a fitted effect of over 35% in size
Pf growth 96h: Primary qHTS for delayed death inhibitors of the malarial parasite plastid, 96 hour incubation. P. falciparum luciferase reporter growth, 96 h. Potency, µM (series often up to 28.7 µM), hits mostly inhibitors. hit rate 6.9% among 320,000. AID 504834, 2011
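P. falciparum expressing integrated firefly luciferase grown in erythrocytes (2% hematocrit, 0.05% parasitemia final) with compounds for 96 hours at 37 C, 5% CO2. Growth inhibition read as loss of luminescence after adding luciferase detection reagent.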
HCV inhibitor: qHTS Assay for Inhibitors of Hepatitis C Virus (HCV). Huh7.5.1 HCVcc-Cre infection, luciferase reporter, 44 h. AID 651820, 2012. hit rate 3.4% among 340,000. Potency, µM (series often up to 41.8 µM), usual class: inhibitors
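Whole-lifecycle infectious HCVcc-Cre system; cells 1,000/well, compound then virus (~0.5 moi) added 4 h after plating, 44 h culture. Luciferase read 15 sec following 15 min substrate incubation, room temp.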
Pf growth 48h: Primary qHTS for delayed death inhibitors of the malarial parasite plastid, 48 hour incubation; hit rate 5.9% among 310,000; P. falciparum luciferase growth in erythrocytes, 48 h; Potency, µM (series often up to 28.7 µM), usual class: inhibitors
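Parasite viability was followed by luminescence of a genomically integrated firefly luciferase. Cultures held 0.1% parasitemia at 2% hematocrit (final), incubated under 5% CO2 at 37 C.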
Of the large screens only hits and unclear results are named; the others gave an inactive call. An excerpt weighted towards active compounds, which were near 11% of everything screened. Unless noted, calls follow the shape of the dose curve; as a rule, active = well fitted inhibition curve with a large enough effect; inconclusive = small, poorly fitted or top-dose-only effect, or another doubt; inactive = no such curve, though single readings can be large or run the other way.

CCNc1nc(N2CCCC2)nc(N2CCCC2)n1	HCV inhibitor 11.2µM, Pf growth 48h 11.7µM
Cc1nnc(N2C(=O)c3cccc4cccc(c34)C2=O)s1	none (no result: Pf growth 48h)
C=CCn1c(SCC(=O)NCC)nc2sc3c(c2c1=O)CCC3	Pf growth 96h inconclusive, Pf growth 48h 7.4µM
CCOc1cc(C(=O)N2CCCN(C)CC2)cc(OCC)c1OCC	Pf growth 48h inconclusive
O=C(Nc1cc([N+](=O)[O-])ccc1F)c1ccc2ccccc2c1	Vaccinia Venus inconclusive, Pf growth 96h inconclusive
NC(N)=Nc1nc2ccc([N+](=O)[O-])cc2[nH]1	VACV mCherry inh inconclusive, Pf growth 96h 4.1µM, Pf growth 48h 8.3µM
Cc1oc(-c2cccs2)nc1CS(=O)CC(=O)NCCCN1CC(C)CC(C)C1 (configuration not stated)	Pf growth 96h 12µM (no result: Pf growth 48h)
CCC(C(=O)Nc1ccc(C)cc1)c1ccccc1 (configuration not stated)	none (no result: NS1 inh)
COc1ccc2c3c(cccc13)C(=O)N(O)C2=O	Vaccinia Venus inconclusive, HCV inhibitor inconclusive, Pf growth 48h 13.1µM
COc1ccc(N(CC(=O)NCc2ccco2)S(=O)(=O)c2ccc(OC)c(OC)c2)cc1	Pf growth 96h 14.7µM (no result: Pf growth 48h)
O=C(NN=C1CCN(Cc2ccccc2)CC1)c1cc(Br)ccc1O	Pf growth 96h 1.85µM (no result: NS1 inh)
CN(CC(=O)Nc1ccc2c(c1)OCCO2)S(=O)(=O)c1ccc(Br)s1	Pf growth 96h 13.1µM (no result: VACV mCherry inh, Pf growth 48h)
CCOC(=O)C1CCCN(C/C(O)=C(\C#N)c2nc(-c3ccccc3)cs2)C1 (configuration not stated)	Pf growth 96h 13.1µM
CCOC(=O)/C(=C\c1ccccc1)C(=O)CCN1CCOCC1	HCV inhibitor 10µM (no result: NS1 inh, Pf growth 96h, Pf growth 48h)
O=C1CNC(c2ccccc2Cl)c2cc(Br)ccc2N1 (configuration not stated)	Pf growth 96h 4.65µM
Cc1[nH]n(-c2ncc(-c3ccc(Cl)cc3)s2)c(=O)c1C(c1ccc(Cl)cc1)C(C#N)C#N (configuration not stated)	none
CCn1c(SCC(=O)NNC(=O)c2ccccc2)nnc1-c1ccncc1	Pf growth 96h inconclusive (no result: Vaccinia Venus, VACV mCherry inh)
COc1ccc(/C=C/C(=O)O)cc1S(=O)(=O)N1CCCc2ccccc21	none
O=S1(=O)c2c(F)cccc2O[C@@H](COCc2ccccc2)CN1CCc1ccc(F)cc1	HCV inhibitor 10µM (no result: NS1 inh, Pf growth 96h, Pf growth 48h)
O=c1nccc(N/N=C/c2ccccc2O)[nH]1	Vaccinia Venus inconclusive, VACV mCherry inh 1µM, Pf growth 96h 0.828µM, HCV inhibitor inconclusive, Pf growth 48h 9.28µM
COc1ccc(-c2nnc3n2N=C(c2cccc(Br)c2)CS3)cc1OC	none (no result: Vaccinia Venus, VACV mCherry inh, HCV inhibitor)
Cc1ccc(N(CC(O)Cn2c3ccccc3c3ccccc32)S(C)(=O)=O)cc1 (configuration not stated)	Pf growth 96h inconclusive (no result: Pf growth 48h)
COc1ccc(N(Cc2cc3ccccc3[nH]c2=O)S(=O)(=O)c2ccc(OC)cc2)cc1	Pf growth 96h inconclusive (no result: Vaccinia Venus, VACV mCherry inh)
Cc1ccc2cc(CNC[C@H]3O[C@@H](n4cc(C)c(=O)[nH]c4=O)C[C@@H]3O)c(N3CCOCC3)nc2c1	none (no result: NS1 inh, Pf growth 96h, HCV inhibitor, Pf growth 48h)
O=C1NC(=O)N(c2ccccc2)C(=O)/C1=C\c1ccc([N+](=O)[O-])o1	Pf growth 96h inconclusive (no result: Vaccinia Venus, VACV mCherry inh, HCV inhibitor)
Cc1cccn2c(=O)c3cc(C(=O)NCc4ccc(F)cc4)c(=N)n(CC4CCCO4)c3nc12 (configuration not stated)	Pf growth 96h 2.9µM, Pf growth 48h 4.1µM (no result: Vaccinia Venus, VACV mCherry inh)
Cc1ccc(C(C)NC(=S)NC2CCCCC2)c(C)c1 (configuration not stated)	Pf growth 96h 5.2µM, HCV inhibitor inconclusive, Pf growth 48h 10µM (no result: Vaccinia Venus, VACV mCherry inh)
O=C(O)Cc1sc(-c2cccnc2)nc1-c1ccc(Br)cc1	HCV inhibitor inconclusive (no result: NS1 inh)
COc1ccc(C(C)NC(=S)NCc2ccc(F)cc2)cc1 (configuration not stated)	Pf growth 48h inconclusive
O=C(NC(=S)Nc1cc(-c2nc3ccccc3[nH]2)ccc1Cl)c1ccc2c(c1)OCO2	Pf growth 96h inconclusive, HCV inhibitor inconclusive, Pf growth 48h 4.65µM
CC(C)CN(C(=O)C1CCCCC1)C1CCS(=O)(=O)C1 (configuration not stated)	none (no result: NS1 inh)
O=C(Nc1ccc(N2CCOCC2)c(Cl)c1)c1ccc2c(c1)OCCO2	HCV inhibitor 11µM, Pf growth 48h inconclusive (no result: Vaccinia Venus, VACV mCherry inh)
COc1ccc(-n2nc3c(c2NC(=O)C24CC5CC(CC(C5)C2)C4)CS(=O)C3)cc1 (configuration not stated)	Pf growth 96h inconclusive (no result: Pf growth 48h)
COc1ccc(OC)c(-c2cc(C(=O)N3CCc4ccccc4C3)no2)c1	Pf growth 96h 9.3µM (no result: Vaccinia Venus, VACV mCherry inh)
COc1ccc(C2c3ccc(O)cc3Oc3ncn(Cc4ccccc4)c(=N)c32)cc1OC (configuration not stated)	Pf growth 96h inconclusive, Pf growth 48h 11.7µM
CSc1cccc(NC(=O)Cn2cnc(S(=O)(=O)N3CCCC3)c2)c1	none
Cc1c(Cl)cccc1NC(=S)N1CCCN(Cc2ccccc2F)C1	VACV mCherry inh inconclusive, Pf growth 96h inconclusive, Pf growth 48h inconclusive (no result: NS1 inh)
COc1ccc(CN2CCSCC2)c(C)c1C	Pf growth 96h 8.3µM
COc1ccc(CCn2c(C)nc3c(c(=O)c4ccccc4n3C)c2=O)cc1	Pf growth 96h 4.7µM, HCV inhibitor inconclusive, Pf growth 48h inconclusive
O=C(CSc1nnc(COc2cccc3cccnc23)o1)c1ccc(F)cc1	HCV inhibitor 10µM, Pf growth 48h inconclusive
CN(Cc1ccccc1)C(=S)NC(=O)c1ccc(-c2ccccc2)cc1	Pf growth 96h 7.4µM, Pf growth 48h inconclusive
Cc1cc(C)n(C(=O)C(C)n2nc([N+](=O)[O-])c(Br)c2C)n1 (configuration not stated)	none
COc1cc(-c2nc(CN(C)Cc3nnc(C)o3)c(C)o2)ccc1F	Pf growth 96h inconclusive, HCV inhibitor inconclusive
CC(=O)Nc1ccc(S(=O)(=O)NCCc2ccc(S(N)(=O)=O)cc2)cc1	Pf growth 96h 10µM (no result: Vaccinia Venus, VACV mCherry inh, Pf growth 48h)
CC12CCC(C)(c3nc4ccccc4nc31)C2(C)C	Pf growth 96h inconclusive
Cc1nonc1C(=O)N/N=C/c1ccc(O)cc1O	Vaccinia Venus inconclusive, VACV mCherry inh 8.9µM, HCV inhibitor inconclusive
Fc1cccc(COc2ccccc2CNc2ccccc2)c1	HCV inhibitor inconclusive
COC(=O)c1cccc(Cn2cc([N+](=O)[O-])cn2)c1	Pf growth 96h 3.7µM (no result: NS1 inh, Vaccinia Venus, VACV mCherry inh, HCV inhibitor)
